Results filed as inconclusive are left out. Calls of active or inactive are those of the source. Rule for the calls: active = hit-call score of the fitted dose curve at least 0.9, where 1 is the maximum; inconclusive = response in the unintended direction; inactive = score below 0.9.
Assay: Tanguay_ZF_120hpf_CFIN_legacy: (Legacy) Oregon State University Tanguay Lab 120 Hour Post-fertilization zebrafish Assay for Caudal Fin Malformation (AID 2283649)
Description: Tanguay_ZF_120hpf_legacy is a whole embryo, multiplexed endpoint assay using zebrafish larvae exposed for 120 hours post fertilization on a 96-well plate.Tanguay_ZF_120hpf_CFIN_legacy is one of one assay component(s) measured or calculated from the Tanguay_ZF_120hpf_legacy assay. It is designed to make measurements of zebrafish development as detected with brightfield microscopy of developing zebrafish embryos.Data from the assay component Tanguay_ZF_120hpf_CFIN_legacy was analyzed into 1 assay endpoints. This assay endpoint, Tanguay_ZF_120hpf_CFIN_legacy, was analyzed in the positive analysis fitting direction relative to DMSO as the negative control and baseline of activity. Using a type of morphology reporter, gain-of-signal activity can be used to understand changes in developmentals as they relate to the whole embryo. To generalize the intended target to other relatable targets, this assay endpoint is annotated to the zebrafish development intended target family, where the subfamily is caudal fin morphogenesis.
Zebrafish husbandry: Tropical 5D wild-type adult zebrafish were housed in at an approximate density of 1000 per 100 gallon tank at the Sinnhuber Aquatic Research Laboratory, Oregon State University, Corvallis, OR. Each tank was kept at standard laboratory conditions of 28C on a 14-h light/10-h dark photoperiod in fish water consisting of reverse osmosis water supplemented with a commercially available salt (Instant Ocean). Spawning funnels were placed into the tanks the night prior, and embryos were collected and staged. To increase bioavailability, the chorion was enzymatically removed using pronase (63.6mg/ml, >/= 3.5U/mg, Sigma-Aldrich: P5147) at 4 hours post fertilization (hpf) using a custom automated dechorionator.Chemical exposures: Six hpf dechorionated embryos were placed 1 embryo per well in a 96-well plate prefilled with 90 ul of EM using automated embryo placement systems (AEPS). Ten microliters of each row of dilution plate 2 was added to 2 exposure plates. The final DMSO concentration used was 0.64% (vol/vol). Thirty-two embryos were also exposed to 5uM trimethyltin chloride (positive control). Plates were sealed to prevent evaporation and foil covered to reduce light exposure and kept in a 28C incubator. Embryos were statically exposed until 120 hpf. At 24 hpf, embryos were assessed for photomotor response using a custom photomotor response analysis tool (PRAT) and for developmental toxicity endpoints (MO24: mortality at 24 hpf, DP: developmental progression, SM: spontaneous movement, and NC: notochord distortion). At 120 hpf, locomotor activity was measured using Viewpoint Zebralab and assessed for 18 endpoints. Zebrafish acquisition and analysis program (ZAAP), a custom program designed to inventory, acquire, and manage zebrafish data, was used to collect developmental endpoints as either present or absent (i.e., binary responses were recorded). If mortality occurred for an embryo (at either 24 or 120 hpf), the non-mortality endpoints were not measured.

| Structure (SMILES) | outcome | AC50 |
| --- | --- | --- |
| COP(=S)(OC)Oc1nc(Cl)c(Cl)cc1Cl | inactive |  |
| N#Cc1cc(Br)c(O)c(Br)c1 | inactive |  |
| CON(C)C(=O)Nc1ccc(Cl)c(Cl)c1 | inactive |  |
| CCCC1COC(Cn2cncn2)(c2ccc(Cl)cc2Cl)O1 (stereo not given) | inactive |  |
| CCNc1nc(Cl)nc(NC(C)C)n1 | inactive |  |
| Cc1c(F)c(F)c(COC(=O)C2C(/C=C(\Cl)C(F)(F)F)C2(C)C)c(F)c1F (stereo not given) | inactive |  |
| C=CC1(C)OC(=O)N(c2cc(Cl)cc(Cl)c2)C1=O (stereo not given) | inactive |  |
| CNC(=O)ON=CC(C)(C)SC | inactive |  |
| COC(=O)C(C)Oc1ccc(Oc2ccc(Cl)cc2Cl)cc1 (stereo not given) | inactive |  |
| COC(=O)c1ccccc1C(=O)OC | inactive |  |
| CCOC(=O)CC(SP(=S)(OC)OC)C(=O)OCC (stereo not given) |  | 36.2 µM (active) |
| CC1=C(C(=O)Nc2ccccc2)SCCO1 | inactive |  |
| O=C(O)c1nc(Cl)ccc1Cl | inactive |  |
| O=C(Nc1ccccc1)Nc1ccnc(Cl)c1 | inactive |  |
| COc1cnc(OC)n2nc(NS(=O)(=O)c3c(OCC(F)F)cccc3C(F)(F)F)nc12 | inactive |  |
| N#Cc1nn(-c2c(Cl)cc(C(F)(F)F)cc2Cl)c(N)c1S(=O)C(F)(F)F (stereo not given) | inactive |  |
| CCON=C(CC)C1=C(O)CC(c2c(C)cc(C)cc2C)CC1=O (stereo not given) | inactive |  |
| CCCCC(CC)COC(=O)c1ccccc1C(=O)OCC(CC)CCCC (stereo not given) | inactive |  |
| CC(C)Oc1cc(-n2nc(C(C)(C)C)oc2=O)c(Cl)cc1Cl | inactive |  |
| Cc1cc(Cl)ccc1OCC(=O)O | inactive |  |

| Structure (SMILES) | outcome | AC50 |
| --- | --- | --- |
| O=C(O)COc1nc(Cl)c(Cl)cc1Cl | inactive |  |
| CCCCNC(=O)OCC#CI | inactive |  |
| COc1ccc(C(c2ccc(OC)cc2)C(Cl)(Cl)Cl)cc1 | inactive |  |
| CCOC(=O)C(Cl)Cc1cc(-n2nc(C)n(C(F)F)c2=O)c(F)cc1Cl (stereo not given) |  | 5.09 µM (active) |
| COP(N)(=O)SC (stereo not given) | inactive |  |
| Fc1ccc(Oc2ccnc3cc(Cl)cc(Cl)c23)cc1 | inactive |  |
| COc1nc(NC(C)C)nc(NC(C)C)n1 | inactive |  |
| C#CCOS(=O)OC1CCCCC1Oc1ccc(C(C)(C)C)cc1 (stereo not given) | inactive |  |
| CC(C)(C)c1ccc(CSc2cnn(C(C)(C)C)c(=O)c2Cl)cc1 | inactive |  |
| COC(=O)N(OC)c1ccccc1COc1ccn(-c2ccc(Cl)cc2)n1 | inactive |  |
| CCCCNC(=O)n1c(NC(=O)OC)nc2ccccc21 | inactive |  |
| CNC(=S)S | inactive |  |
| CCc1nn(C)c(C(=O)NCc2ccc(C(C)(C)C)cc2)c1Cl | inactive |  |
| C=CCC1=C(C)C(OC(=O)C2C(C=C(C)C)C2(C)C)CC1=O (stereo not given) | inactive |  |
| CCOc1cc(Oc2ccc(C(F)(F)F)cc2Cl)ccc1[N+](=O)[O-] | inactive |  |
| CCCCOC(=O)c1ccccc1C(=O)OCCCC | inactive |  |
| COC(=O)C=C(C)OP(=O)(OC)OC | inactive |  |
| Cc1ccc(-c2c(Cl)nc(C#N)n2S(=O)(=O)N(C)C)cc1 | inactive |  |
| OC(c1ccc(Cl)cc1)(c1cncnc1)c1ccccc1Cl (stereo not given) | inactive |  |
| CC(Oc1ccc(Cl)cc1Cl)C(=O)O (stereo not given) | inactive |  |

Source: PubChem BioAssay (EPA / NIEHS)
